The list is not random: actives were taken first. Their share in the collection is about 32%.
CYP2C19 act – increases human CYP2C19 enzyme activity | recombinant CYP2C19, luciferin-H EGE luminescence; stronger effect = higher value; 0 = fully inhibited enzyme, 1 = untreated enzyme | 96,000 tested, under 10 active | activation factor at 5 µM;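 active = activation factor of at least 2 at 5 µM in the primary screen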;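 also: 0 = wells with 2.5 mM tranylcypromine and 1 = vehicle-only wells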
CYP2C9 act – CYP2C9 (human) activation; P11712; recombinant CYP2C9, luciferin-H conversion, luminescence; stronger effect = higher value; factor 1 = untreated enzyme, 0 = blocked; activation factor at 5 µM; actives 1.4% (n = 96,000); AID 1024;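 active = activation factor of 2 or more for CYP2C9 at a 5 µM dose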;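 also: 0 = sulfaphenazole-blocked wells and 1 = vehicle-only wells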
Target sequence (P11712 whole entry, looked up): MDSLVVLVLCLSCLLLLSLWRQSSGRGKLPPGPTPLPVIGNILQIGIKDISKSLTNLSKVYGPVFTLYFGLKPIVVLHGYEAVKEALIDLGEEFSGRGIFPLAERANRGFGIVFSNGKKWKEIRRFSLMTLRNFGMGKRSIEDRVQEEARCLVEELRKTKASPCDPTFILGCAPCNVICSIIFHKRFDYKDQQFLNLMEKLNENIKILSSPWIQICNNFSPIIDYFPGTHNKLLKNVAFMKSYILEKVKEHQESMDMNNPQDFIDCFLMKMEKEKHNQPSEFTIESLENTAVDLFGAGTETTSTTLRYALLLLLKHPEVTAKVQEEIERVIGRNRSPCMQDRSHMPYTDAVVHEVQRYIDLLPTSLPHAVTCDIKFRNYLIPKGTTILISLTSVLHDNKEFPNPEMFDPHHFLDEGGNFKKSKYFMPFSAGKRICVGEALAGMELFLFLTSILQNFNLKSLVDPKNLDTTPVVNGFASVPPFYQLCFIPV
CYP2C9 inh – inhibitors of human CYP2C9. P11712. CYP2C9 Supersomes, luciferin-H conversion, luminescence. actives 20% (n = 96,000). inhibition, % at 5 µM;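 active = blocking of liver enzyme CYP2C9 beyond about 50% at 5 µM, limit read from the data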
PostGolgi yeast – growth inhibition of a yeast mutant, post-Golgi transport screen; post-Golgi transport phenotypic cell assay; inhibition, % at 10 µM; actives 0.9% (n = 98,000); AID 739;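 also: yeast cells grown in 1536-well plates; yeast grown about 18 h at 30C before absorbance read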
PostGolgi ctrl – inhibits growth of the yeast control strain; efflux-deficient yeast background strain, growth absorbance A615, 16 h; inhibition, % at 10 µM; actives 5% (n = 98,000)
CYP2C19 inhib – blocks human cytochrome P450 2C19. P33261. CYP2C19 Supersomes, luciferin-H EGE luminescence, 30 min. inhibition, % at 5 µM. actives 21% (n = 96,000). AID 778;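 active = CYP2C19 inhibition above a set limit at 5 µM in the primary screen, cut at about 50% in these data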;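 also: plate controls were negative control wells for no effect and 2.5 mM tranylcypromine positive control for full effect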
* hit, by the source's call; . = not tested or not shown. Rule as the data show it, unless noted: active = inhibition above about 30%; inactive = the rest.

SMILES	CYP2C19 act	CYP2C9 act	CYP2C9 inh	PostGolgi yeast	PostGolgi ctrl	CYP2C19 inhib
Cc1sc2nc(C(C)C)nc(SCC(=O)N3CCN(C(=O)c4ccco4)CC3)c2c1C	0.2	0.1	92.0*	1.9	41.0*	79.6*
CCCCCCNS(=O)(=O)c1nc2nc(C)cc(C)n2n1	0.5	1.8	-81.0	-0.3	2.7	48.6
COc1ccccc1N1CCN(C(c2ccc(Cl)cc2)c2nnnn2C(C)(C)C)CC1 (centres undefined)	0.1	0.1	86.9*	4.3	44.1*	89.0*
COc1ccc(NC(=O)CCNC(C)=O)cc1NS(=O)(=O)c1ccc(F)cc1	0.5	0.7	29.1	3.6	-4.1	51.9*
COC(=O)c1ccc(NC(=O)C2CCCCC2C(=O)O)cc1 (centres undefined)	0.8	1	2.9	-1.9	8.4	19.3
CC(C)(C)NC(=O)c1ccc(COc2ccccc2Br)o1	0.6	0.9	10.4	-0.9	32.6*	43.7
COc1ccc(-c2nc3n(n2)C(c2ccccc2)C2=C(CCCC2=O)N3)cc1OC (centres undefined)	0.9	0.7	28.1	4.0	-7.3	14.4
O=C(NCCNS(=O)(=O)c1ccc(Cl)cc1)c1cc(OCC(F)(F)F)ccc1OCC(F)(F)F	0.6	1.1	-5.6	-3.2	-1.8	41.9
O=C(CSc1nnc(-c2c[nH]c3ccccc23)o1)N1CCCCC1	0.6	0.9	6.8	2.7	3.4	41.0
O=C(OCN1C(=O)c2ccccc2C1=O)c1ccccc1	0.3	1.6	-61.1	11.1	3.0	68.1*
C(=C\c1ccccc1)/CSc1nnc(-c2ccncc2)n1Cc1ccco1	0.1	0.6	35.7	-0.8	26.1	88.7*
Cc1ccc(C(=O)CSc2nnc(CNc3nc(-c4ccccc4)cs3)n2C)cc1	0.7	0.7	26.6	11.3	25.0	34.5
CC(=O)N(CCc1ccccc1C)Cc1cc2cc3c(cc2[nH]c1=O)OCO3	0.3	0.5	53.5*	-7.7	5.1	75.0*
Fc1cccc(F)c1CSc1nc2ccccc2[nH]1	0.5	0.5	49.3	3.6	13.0	54.3*
O=C(Cc1ccc(-n2cccc2)cc1)NCc1cccs1	1	0.7	30.8	4.3	-10.9	4.6
CN(CC(=O)N1CCN(c2ccccn2)CC1)S(=O)(=O)c1ccc2ccccc2c1	0.7	2.7*	-172.5	13.2	18.5	26.4
C=C(C)C1CCC(C)=C1COC(=O)Nc1ccccc1 (centres undefined)	0.8	0.6	37.1	3.1	24.4	22.1
CS(=O)(=O)N1CCN(C(=O)c2ccncc2)CC1	1	0.9	12.7	-7.0	4.9	3.1
CCCCn1nc2cc(C(=O)NCC34CC5CC(CC(C5)C3)C4)ccc2c1OCC	0.7	0.3	71.2*	21.4	8.5	25.5
Cc1onc(-c2ccccc2Cl)c1C(=O)Nc1cccc(-c2nc3ncccn3c2C)c1	0.5	0.5	52.4*	1.4	7.2	54.8*
Cc1cccc(NC(=S)NC(NC(=O)OCc2ccccc2)C(Cl)(Cl)Cl)c1 (centres undefined)	0.2	0.2	75.7*	-7.6	1.8	76.7*
Cc1ccc(S(=O)(=O)NNC(=S)Nc2ccccc2)cc1	0.7	0.6	35.3	-0.6	7.6	28.2
CN(C)CCOC(=O)c1cccc(Br)c1	1	1	-3.1	0.3	5.6	-0.7
O=C1c2ccccc2C(=O)C1c1nccc2ccccc12	0.5	0.4	57.7*	3.5	61.4*	45.2
CCSc1cc(C)nc2ncnn12	0.9	0.7	28.1	4.2	2.7	10.2
SMILES	CYP2C19 act	CYP2C9 act	CYP2C9 inh	PostGolgi yeast	PostGolgi ctrl	CYP2C19 inhib
Cc1nc2c(Cl)cccc2[nH]1	1	1	2.9	-7.3	7.9	2.9
COCC(C)NC(=O)c1cccc(Cl)c1 (centres undefined)	0.9	1.2	-20.6	-5.8	-10.0	5.4
Cc1ccccc1NC(=O)c1c(O)c2cccc3c2n(c1=O)CCC3	1	0.9	6.5	.	.	1.3
Cc1ccc(N(CC(O)CN2CCOCC2)S(=O)(=O)c2ccc3ccccc3c2)cc1 (centres undefined)	0.8	0.5	52.3*	-1.6	18.6	19.4
O=C(NCCc1ccccc1)c1ccc2nc(-c3ccco3)c(-c3ccco3)nc2c1	0.1	0	97.9*	15.7	-12.5	93.6*
Cc1ccc(-n2c(=O)[nH]cc(C(=O)N3CCc4ccccc43)c2=O)cc1C	1	0.9	10.9	7.0	2.0	-0.2
CCCNC(=O)CCC(=O)Nc1ncc(-c2ccc(C)cc2)n1C	0.9	0.8	19.2	-8.6	8.7	13.2
COc1cc([N+](=O)[O-])ccc1N/C=C/C(=O)c1cccs1	0.8	0.8	17.1	-0.5	12.9	24.0
CCn1c(CNc2ccc(C)cc2)nnc1SCC(=O)NCc1ccccc1	0.2	0.6	37.4	4.1	-1.5	78.0*
COc1cc2c(cc1OC)C(C)N(C(=O)C1COc3ccccc3O1)CC2 (centres undefined)	0.2	0.4	57.4*	8.6	12.6	79.6*
CCOc1cc(/C=N\NC(=O)c2ccc(NC(=O)C(C)(C)C)cc2)ccc1OC(=O)c1ccc(C)cc1	0.9	0.8	22.8	-5.2	-2.4	12.0
c1ccc(CCc2ccccc2-c2nc(-c3cccnc3)no2)cc1	0.8	1.1	-6.0	9.2	27.2	17.7
Cc1nc2nc(C)c(CCC(=O)N3CCc4ccccc43)c(C)n2n1	1	0.9	7.5	8.0	16.2	3.2
C=CCn1c(=N)c(C(=O)OC)cc2c(=O)n3cccc(C)c3nc21	1	0.7	25.2	.	.	1.1
CC(=O)OC(C(=O)NC1CCCCC1)c1ccc(C)cc1 (centres undefined)	1	1.6	-62.0	5.2	14.9	0.6
CCc1c(C)nc(SCC(=O)CC(=O)OC(C)C)c(C#N)c1C	0.2	0.6	35.7	0.2	12.3	77.0*
CCC(C)(C)NC(=O)C(OC(=O)c1ccco1)c1ccccc1OC (centres undefined)	0.4	0.6	38.5	2.4	4.0	64.1*
Cc1nn(Cc2ccc(Cl)cc2)c(C)c1NC(=O)c1cc(-c2ccc3c(c2)OCO3)on1	0.7	0.5	53.7*	-9.5	9.8	34.0
COC(=O)C1C(=O)C2=C(CC1C)NC(C)=C(C(=O)OC1CCCC1)C2c1ccc(N(C)C)cc1 (centres undefined)	0.5	0.2	82.5*	-4.6	-4.6	54.1*
S=c1[nH]nc(Cc2c[nH]c3ccccc23)o1	1	0.9	11.6	-1.7	12.0	-2.8
O=C(COc1ccc(S(=O)(=O)N2CCCC2)cc1Cl)N1CCN(c2ccccc2)CC1	0.1	0.2	84.8*	5.7	8.2	88.4*
CCOC1(C(F)(F)F)NC(=O)N(Cc2ccc(OC)cc2)C1=O (centres undefined)	0.6	0.9	14.5	-6.1	-6.7	37.7
c1ccc(C2CC(c3ccccc3)n3ncnc3N2)cc1 (centres undefined)	0.1	0.5	45.3	14.7	7.0	93.2*
Cc1cc(C)nc(SCc2nc3ncccn3c2Br)n1	1	1.2	-17.6	3.2	8.4	-0.9
